Results taken from PubChem BioAssay (NCI).
Compounds without any hit were thinned out: in the full panel of roughly 83,000, 20% have a hit.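 Plates (96-well) were seeded with cells, treated with compound at one concentration, and incubated for 48 hours before percent growth was determined.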 A number with no mark means an inactive call. Activity calls are given as the source filed them.

These molecules were tested on NCI-H522 lung (assay: NCI-60 one-dose screen, 48 h (100 = growth as untreated, 0 = no growth, -100 = all killed)). Details: 10 µM unless noted.
Procedure: Growth inhibition of the NCI-H522 human Non-Small Cell Lung tumor cell line is measured as a screen for anti-cancer activity. Cells are grown in 96 well plates and exposed to the test compound for 48 hours. Compounds are tested at a single concentration, which is 10^-5 M for most compounds. The reported endpoint is percent growth (GI% or GIPRCNT), where numbers from 0 - 100% represent growth inhibition, and numbers from -100% - 0 represent cell death. For example, a value of 40 represents 60% growth inhibition. A value of 0 means no net growth occurred over the course of the experiment. A value of -40 indicates 40% of cells at the beginning of the experiment died by the end of the experiment. A value of -100 means all cells are dead at the end of the experiment.
NCI-60 Human Tumor Cell Lines Screen was performed using the standard one-dose NCI protocol, which is described in more detail at https://dtp.cancer.gov/discovery_development/nci-60/default.htm.
Compounds with GIPRCNT values below 10 were considered active. Activity score was based on GIPRCNT using the following formula: […]
Score is 0 for GIPRCNT values of 100 or above, 50 for GIPRCNT values of 0, and 100 for GIPRCNT values of -100.
For `CCCCC(O)(c1ccc(Cl)cc1)C(CN1CCOCC1)c1ccc(Cl)cc1` (stereo not given), the growth was 19.8%.
With `Cc1ccc(S(=O)(=O)c2c(COC(=O)c3cccc(C)c3)c(-c3ccccc3)nn2C)cc1` the growth was -33.1% (active).
For `CCc1ccc(CNCC(O)c2ccccc2)cc1` (stereo not given), the growth was 77.7%.
Work on `COC(=O)[C@H](NC(=O)C1(C)CCC[C@]2(C)[C@H]3C[C@H]4C(C(C)C)=C[C@]3(CC[C@@H]12)[C@@H]1C(=O)CCC(=O)[C@@H]14)C(C)C` (stereo not given in full) yielded a growth of 102%.
`O=C1c2cc(Cl)ccc2Oc2cc([N+](=O)[O-])ccc2N1c1ccc(F)cc1F` showed a growth of 49.9%.
`COc1cc(C2C(C#N)=C(N)OC3=C2C(=O)c2ccccc2C3=O)cc(OC)c1O` (stereo not given) was tested, and the growth was -10.1% (active).
With `O=C(Cc1ccccc1)NC(c1ccc(Cl)cc1)c1c(O)ccc2ccccc12` (stereo not given) the growth was -8.23% (active).
For `COc1cc2nc(NC3CCC3)nc(NC3CCN(C(C)C)CC3)c2cc1OC`, the growth was 30.7%.
In the case of `C=C(C)CCC(C)N1CCC(N2CCC(C(=O)NCCc3ccccc3)CC2)CC1` (stereo not given), the growth is reported as 43.2%.
Work on `COc1ccc(C2c3ccc4ccccc4c3Oc3ncn(CCCn4ccnc4)c(=N)c32)cc1OC` (stereo not given) yielded a growth of 72.6%.
`CC(=O)c1ccc(Cc2ccc(C(C)=O)s2)s1` was tested, and the growth was 95.8%.
With `COc1cc(/C=C2\CN(C)C/C(=C\c3cc(CN4CCCC4)c(O)c(OC)c3)C2=O)cc(CN2CCCC2)c1O` the growth was 34.7%.
For `O=C(CCN1C(=O)c2ccccc2C1=O)Nc1ccc(Cl)cc1`, the growth was 66.3%.
Work on `COc1ccc(-c2nsc3c2NC(=O)CC3c2ccsc2)cc1` (stereo not given) yielded a growth of 11.6%.
Molecule `COc1cc(C(=O)Nc2ccc(-c3nc4ccccc4[nH]3)cc2)cc(OC)c1OC` has a growth of 25%.
`O=C(Nc1ccc(N2CCNCC2)cc1)c1[nH]ncc1Nc1cc(Oc2ccccc2)ncn1` was tested, and the growth was 8.05% (active).
For `O=c1oc2ccc(Br)cc2c(=O)n1-c1ccc(Br)cc1F`, the growth was 6.36% (active).
`COc1ccccc1C(=O)/C=C/c1ccccc1` was tested, and the growth was 81.8%.
With `Nc1ccc(-c2nc3cc(Oc4ccc(Oc5ccc6[nH]c(-c7ccc(N)cc7)nc6c5)cc4)ccc3[nH]2)cc1` the growth was 73.7%.
Work on `O=C(Nc1ccsc1C(=O)NC1CCCCC1)c1ccc(F)cc1` yielded a growth of 108%.
For `Cn1cc(-c2ccc3ncc(-c4ccc(CC(=O)Nc5cc(C(C)(C)C)no5)cc4)nc3c2)cn1`, the growth was 41.6%.
In the case of `O=C(NCc1ccccc1)C1CN(c2ccc(Cl)cc2)N(c2ccc(Cl)cc2)C1=O` (stereo not given), the growth is reported as 65.6%.
With `CCOC(=O)CSc1c(-c2ccccc2)c2cc(Cl)ccc2[nH]c1=O` the growth was 91.2%.
`CN(C)/C=C1\SC(=Nc2ccc(Cl)cc2)NC1=O` was tested, and the growth was 95.8%.
Work on `CCOC(=O)c1cc2c(n1Cc1ccccc1OC)-c1oncc1CCC2` yielded a growth of 19.2%.
`O=S1(=O)CCN(Cc2ccccc2)CC1` gave a growth of 104%.
Work on `COc1cc(OC)cc(N2C(=O)N(Cc3ccc(C(C)(C)C)cc3)c3ccccc3S2(=O)=O)c1` yielded a growth of 76.9%.
Work on `O=C(CSc1ncccc1C(=O)O)Nc1ccc(Oc2ccccc2)cc1` yielded a growth of 105%.
`CCOC(=O)C1=C(C)N=c2s/c(=C\c3cc(Cl)ccc3O)c(=O)n2C1c1ccc(OC)cc1` (stereo not given) was tested, and the growth was 81%.
With `COc1cccc2cc(N(C)c3nc(C)nc4ccsc34)ccc12` the growth was -15.2% (active).
`CN1CCN(Cc2ccc(NC(=O)c3cncc(C#Cc4nc(N)nc5[nH]ncc45)c3)cc2C(F)(F)F)CC1` was tested, and the growth was -37.1% (active).
For `O=c1oc2ccc(Br)cc2c(=O)n1-c1ccc(Cl)cc1F`, the growth was -1.53% (active).
`COc1cc(C2CC(c3ccc(Nc4nc(NCCO)nc(N5CCOCC5)n4)cc3)=NN2c2cc(Cl)cc(Cl)c2)cc(OC)c1OC` (stereo not given) showed a growth of 66%.
In the case of `O=C(CSc1ccc2nnc(-c3cccc(F)c3)n2n1)Nc1ccc2c(c1)OCO2`, the growth is reported as 85.4%.
In the case of `O=C(/C=C/c1ccc(C(F)(F)F)cc1)c1ccc(Nc2nc(NCCO)nc(N3CCOCC3)n2)cc1`, the growth is reported as 45.6%.
In the case of `Cc1ccc(Nc2nc(N)c3ccccc3n2)cc1Cl`, the growth is reported as 41%.
Work on `O=c1cc(-c2ccccc2)oc2cc(OCc3cn(Cc4ccc(F)cc4)nn3)cc(OCc3cn(Cc4ccc(F)cc4)nn3)c12` yielded a growth of 17.6%.
For `Cc1c(C(=O)OCCO)cc(-c2ccc(Cl)cc2)n1-c1ccc(Cl)cc1Cl`, the growth was 54.7%.
Work on `Cc1ccc(C)c(-c2csc(Nc3ccc(C)c(C)c3)n2)c1` yielded a growth of 65.3%.
In the case of `CCN1C(=O)N(CC)C2C1NN=c1s/c(=C3\C(=O)N(CC(C)(C)C)c4ccccc43)c(=O)n12` (stereo not given), the growth is reported as -4.26% (active).
